From PubChem
Mot1-301 SUMO: inhibitors of SUMOylation pathway: yeast Mot1-301 growth rescue. S. cerevisiae Mot1-301 growth rescue, ATP luminescence, 38.5C; percent above DMSO median, 100 means doubled. growth rescue, % at 18.8 µM. 320,000 tested, 1% active;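 active = every valid replicate shows activation above 250% relative to neutral control wells; inactive = the rest, any valid replicate at or below 250%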;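 note: OY570 slx delta 5 strain wells were the positive control but not used for scaling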
LANA-H2B inh: blocks KSHV LANA binding to histone H2A/H2B. inhibition, % (test concentration not listed). AID 2629. Q9QR71. cell-free LANA-H2A/H2B peptide, fluorescence polarization. 320,000 tested, 0.6% active; in the data active = inhibition mostly above about 10%, no sharp cut-off; inactive = mostly below about 6.7%
IDE cell inh: inhibitors of human insulin-degrading enzyme in cells; P14735; HEK cells, FAbetaB cleavage, fluorescence polarization; inhibition, % at 5.59 µM; 320,000 tested, 0.41% active;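 active = percent inhibition above the average of all tested compounds plus 3 SD, set per screening campaign, cut at about 16% in these data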;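 note: IDE supplied by intact live HEK cells; FP after avidin binding of uncleaved biotin substrate so inhibition keeps polarization high; 0% = DMSO wells and 100% = 60 µM reference IDE inhibitor Ii1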
IDE cell activ: boosts human insulin-degrading enzyme activity in HEK cells; P14735; FAbeta-B cleavage, fluorescence polarization; 0% vehicle, 100% cell-free pure enzyme wells; activation, % at 5.96 µM; 340,000 tested, 0.073% active; AID 493087;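 active = activation above the mean of all tested compounds plus 3 SD, set per screening campaign, cut at about 17% in these data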
HDAC3 inh: human HDAC3 inhibition. recombinant HDAC3, fluorogenic peptide/trypsin coupled, fluorescence. O15379. inhibition, % at 8.3 µM. 320,000 tested, 0.15% active; in the data active = inhibition above about 26%, passing the limit was not always enough
IDE inh confirm: confirmation of human insulin-degrading enzyme inhibitors in cells. 1,200 tested, 51% active. inhibition, % at 5.59 µM. shares compounds with IDE cell inh. HEK cells, FAbetaB cleavage, fluorescence polarization. AID 435028;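 active = mean inhibition across triplicate wells above the cutoff set by the earlier primary insulin-degrading enzyme screen, cut at about 16% in these data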;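 note: 0% = DMSO wells and 100% = 60 µM reference IDE inhibitor Ii1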
HEK cytotox: kills HEK cells in IDE inhibitor counter-screen; 1,200 tested, 28% active; AID 449730; inhibition, % at 5.59 µM; shares compounds with IDE cell inh; HEK293 cytotoxicity, ATP luminescence; in the data active = inhibition above about 22%;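 note: 0% = vehicle wells and 100% = reference cytotoxic drug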
IDE FP artifact: fluorescent artifact in IDE inhibitor FP assay; shares compounds with IDE cell inh; FP counterscreen for fluorescent artifacts, IDE probe project; IC50, µM; 30 tested, under 10 active; AID 588718; call rule not given here
Numbers without * were called inactive. Sampled rows, rich in hits. Any-hit rate of the full collection: about 2.1%.

For O=C1NC(=S)CN1c1ccccc1 the results were Mot1-301 SUMO -14, LANA-H2B inh -2, IDE cell inh 24*, IDE cell activ -31, HDAC3 inh -4, IDE inh confirm 5 and HEK cytotox 7.
Screening C=CCNc1ncnc2c1[nH]c1ccc(Cl)cc12 returned Mot1-301 SUMO -1, LANA-H2B inh 1, IDE cell inh 30*, IDE cell activ -30, HDAC3 inh -9, IDE inh confirm 13 and HEK cytotox 47*.
Screening CC(=O)C[C@@H](O)CC(=O)[C@H]1OC(=O)[C@H](C)C/C=C\Cc2ccccc21 returned Mot1-301 SUMO 12, LANA-H2B inh 7, IDE cell inh 9, IDE cell activ 1 and HDAC3 inh -3.
For COc1ccc(/C=C2\C(=O)NC(=S)N2C(=O)c2ccc(F)cc2)cc1 the results were Mot1-301 SUMO 6, LANA-H2B inh active, IDE cell inh 37*, IDE cell activ -6, HDAC3 inh 1, IDE inh confirm 59* and HEK cytotox 12.
For COc1cc(/C=c2\s/c(=C(/C#N)C(=O)N3CCCC3)n(-c3ccccc3)c2=O)ccc1O the results were Mot1-301 SUMO -2, LANA-H2B inh -2, IDE cell inh 28*, IDE cell activ -120, HDAC3 inh 3, IDE inh confirm 152* and HEK cytotox 29*.
Screening O=C(Cn1c(=O)cnc2ccccc21)Nc1cccc(S(=O)(=O)N2CCCCC2)c1 returned Mot1-301 SUMO 30, LANA-H2B inh 1, IDE cell inh 0, IDE cell activ 1 and HDAC3 inh 2.
Cn1c(N)c(C(=O)COC(=O)CSc2ccc3ccccc3c2)c(=O)n(C)c1=O was read as Mot1-301 SUMO -9, LANA-H2B inh 8, IDE cell inh 18*, IDE cell activ -4, HDAC3 inh 1, IDE inh confirm 6 and HEK cytotox 7.
CC(Sc1nnc(-c2cccnc2)n1-c1ccccc1F)C(=O)N1CCCc2ccccc21 (stereo not given) was read as Mot1-301 SUMO 30, LANA-H2B inh 3, IDE cell inh 22*, HDAC3 inh -2, IDE inh confirm 16*, HEK cytotox 8 and IDE FP artifact >55.
COc1ccccc1CCNC(=O)C(=O)NCCC1CCCCN1S(=O)(=O)c1ccccc1 (stereo not given) was read as Mot1-301 SUMO -24, LANA-H2B inh 4, IDE cell inh 16*, IDE cell activ -12, HDAC3 inh 0, IDE inh confirm 2 and HEK cytotox 21.
`CCNc1nc(NC(C)C)nc(N(n2cnnc2)S(=O)(=O)c2ccc(C)cc2)n1` gave Mot1-301 SUMO 126, LANA-H2B inh 6, IDE cell inh 10, IDE cell activ -2 and HDAC3 inh 1.
For Cn1cc(/C=C2\SC(=S)N(NC(=O)c3ccccc3)C2=O)c2ccccc21 the results were Mot1-301 SUMO 113, LANA-H2B inh -488, IDE cell inh 28*, IDE cell activ -54, HDAC3 inh 0, IDE inh confirm 46* and HEK cytotox 15.
Screening CSC1=NSC2=NC(=O)/C(=C/c3coc4ccc(O)cc4c3=O)C(=N)N12 returned Mot1-301 SUMO -3, LANA-H2B inh -8, IDE cell inh 30*, IDE cell activ -49, HDAC3 inh -8, IDE inh confirm 37* and HEK cytotox 8.
COc1cc(/C=C2\SC(N)=NC2=O)cc(Cl)c1O was read as Mot1-301 SUMO 73, LANA-H2B inh 1, IDE cell inh 26*, IDE cell activ -42, HDAC3 inh -3, IDE inh confirm 47* and HEK cytotox 12.
For COC(=O)c1ccc2c(c1)C(C)(C)C(/C=C/c1ccc(O)cc1)=[N+]2C the results were Mot1-301 SUMO 7, LANA-H2B inh -38, IDE cell inh 16*, IDE cell activ -25, HDAC3 inh 4, IDE inh confirm 21* and HEK cytotox 122*.
Screening CCCN1C(=O)/C(=C/c2ccc(N3CCOCC3)cc2)NC1=S returned Mot1-301 SUMO -2, LANA-H2B inh -2, IDE cell inh 16*, IDE cell activ -25, HDAC3 inh 11, IDE inh confirm 31* and HEK cytotox 17.
Cc1c(O)c2c3c(cccc3c1O)C(=O)N(c1ccccc1)C2=O was read as Mot1-301 SUMO 44, LANA-H2B inh 0, IDE cell inh 60*, IDE cell activ -54, HDAC3 inh 6, IDE inh confirm 87* and HEK cytotox 9.
`CC(Oc1cccnc1[N+](=O)[O-])C(=O)N1CCc2ccccc21` (stereo not given) gave Mot1-301 SUMO 6, LANA-H2B inh 10, IDE cell inh 4, IDE cell activ 1 and HDAC3 inh 0.
Screening COc1ccc(NC(=O)C(C)N2C(=O)c3ccccc3C2=O)c(OC)c1 (stereo not given) returned Mot1-301 SUMO 59, LANA-H2B inh 0, IDE cell inh 7 and HDAC3 inh 4.
Screening Cn1c(/C=C/c2cccc(Br)c2)nc2ccccc2c1=O returned Mot1-301 SUMO 5, LANA-H2B inh -1, IDE cell inh 19*, IDE cell activ -10, HDAC3 inh -5, IDE inh confirm 6 and HEK cytotox 19.
Screening Cc1cc(CSc2ccccc2)ccc1NC(=O)c1ccc(CN2CCOCC2)cc1 returned Mot1-301 SUMO 96, LANA-H2B inh 0, IDE cell inh 25*, IDE cell activ -11, HDAC3 inh -3, IDE inh confirm 9 and HEK cytotox 75*.
Screening Cc1ccc(OCC(=O)NCCNC(=O)c2cnccn2)cc1 returned Mot1-301 SUMO 16, LANA-H2B inh -6, IDE cell inh -7, IDE cell activ 3 and HDAC3 inh 3.
CS(=O)c1ccccc1-c1nc(-c2ccc([N+](=O)[O-])cc2)no1 (stereo not given) was read as IDE cell activ 1.
Screening CCN(CC)C(=O)c1ccc(/C=C/c2c[nH]c3ccccc23)[n+](C)c1 returned Mot1-301 SUMO 10, LANA-H2B inh -48, IDE cell inh 22*, IDE cell activ -23, HDAC3 inh 17, IDE inh confirm 21* and HEK cytotox 16.
`Cc1ccc(C(=O)Oc2cccc(-n3cnnn3)c2)cc1` gave LANA-H2B inh 1, IDE cell inh 5, IDE cell activ -1 and HDAC3 inh 1.
For O=C(CCNS(=O)(=O)c1ccc(Cl)cc1)N1CCN(c2ncccn2)CC1 the results were IDE cell activ 6.
`O=C(O)c1ccc(Cn2cnc3c(=O)[nH]cnc32)cc1` gave IDE cell activ 5.
